Assay results as given in PubChem BioAssay AID1159580 (chemical genetic matrix, 2015).
Several values for one entry are separate records, joined by “and”; a condition that tells them apart may be missing. Identical values can stand only once. Out of some 5,500 compounds screened, about 2,000 (36%) were called active. Inconclusive results (about 18%) are left out. No stated cut-off is given here; in the data, active means normalized growth mostly below about 0.91 (no sharp cut-off); inconclusive means no clear call, values can overlap the other calls; inactive means mostly above about 0.92. This is one part of the list.

Experiment: chemical genetic growth profiling, strain panel (AID 1159580);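 further: tested at 20 µM; growth read once vehicle control cultures reached saturation at 30 °C; 1 = growth at the plate median or of vehicle wells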
Conditions: growth OD

Measured: normalized growth

CN1CCN(CC(=O)N2c3ccccc3C(=O)Nc3cccnc32)CC1
inactive: S. cerevisiae deletion strains, locus YJR075W, strain HOC1, stronger effect = lower value 1.01 and 0.992 | S. cerevisiae deletion strains, locus YKL009W, strain mrt4, stronger effect = lower value 0.998 | S. cerevisiae deletion strains, locus YKL068W, stronger effect = lower value 1 | S. cerevisiae deletion strains, locus YKL085W, strain MDH1 (second series), stronger effect = lower value 1.02 | S. cerevisiae deletion strains, locus YKL085W, strain MDH1, stronger effect = lower value 1.02 | S. cerevisiae deletion strains, locus YKL160W, strain elf1, stronger effect = lower value 1.01 | S. cerevisiae deletion strains, locus YKL190W, strain CNB1, stronger effect = lower value 1.01 | S. cerevisiae deletion strains, locus YKR001C, strain vps1, stronger effect = lower value 1.01 | S. cerevisiae deletion strains, locus YKR026C, strain gcn3, stronger effect = lower value 1.01 | S. cerevisiae deletion strains, locus YKR091W, strain srl3, stronger effect = lower value 1 | S. cerevisiae deletion strains, locus YLL001W, strain dnm1, stronger effect = lower value 1.01 | S. cerevisiae deletion strains, locus YLL026W, stronger effect = lower value 1.02 | S. cerevisiae deletion strains, locus YLL041C, strain sdh2, stronger effect = lower value 1.01 | S. cerevisiae deletion strains, locus YLR027C, strain aat2, stronger effect = lower value 1 | S. cerevisiae deletion strains, locus YLR039C, strain RIC1, stronger effect = lower value 1.04 | S. cerevisiae deletion strains, locus YLR058C, strain SHM2, stronger effect = lower value 1.02 | S. cerevisiae deletion strains, locus YLR102C, strain apc9, stronger effect = lower value 1.02 | S. cerevisiae deletion strains, locus YLR113W, strain HOG1, stronger effect = lower value 0.989 | S. cerevisiae deletion strains, locus YLR221C, strain rsa3, stronger effect = lower value 1.01 | S. cerevisiae deletion strains, locus YLR258W, strain gsy2, stronger effect = lower value 1.02 | S. cerevisiae deletion strains, locus YLR262C, strain YPT6 (second series), stronger effect = lower value 0.992 | S. cerevisiae deletion strains, locus YLR262C, strain YPT6, stronger effect = lower value 1.04 | S. cerevisiae deletion strains, locus YLR268W, strain sec22, stronger effect = lower value 1.03 | S. cerevisiae deletion strains, locus YLR320W, strain mms22, stronger effect = lower value 1.02 | S. cerevisiae deletion strains, locus YLR330W, strain CHS5, stronger effect = lower value 1.01 | S. cerevisiae deletion strains, locus YLR342W, strain FKS1 (second series), stronger effect = lower value 1.05 | S. cerevisiae deletion strains, locus YLR342W, strain FKS1, stronger effect = lower value 1.01 | S. cerevisiae deletion strains, locus YLR357W, strain rsc2, stronger effect = lower value 1.05 | S. cerevisiae deletion strains, locus YLR370C, strain arc18, stronger effect = lower value 1.03 | S. cerevisiae deletion strains, locus YLR371W, strain rom2, stronger effect = lower value 1.03 | S. cerevisiae deletion strains, locus YLR384C, strain iki3, stronger effect = lower value 1.02 | S. cerevisiae deletion strains, locus YLR418C, strain cdc73, stronger effect = lower value 1.05 | S. cerevisiae deletion strains, locus YML016C, strain PPZ1, stronger effect = lower value 1.01 | S. cerevisiae deletion strains, locus YML032C, strain rad52, stronger effect = lower value 1.01 | S. cerevisiae deletion strains, locus YML120C, strain ndi1, stronger effect = lower value 1 | S. cerevisiae deletion strains, locus YML124C, strain tub3, stronger effect = lower value 1.02 | S. cerevisiae deletion strains, locus YMR058W, strain fet3, stronger effect = lower value 1.04 | S. cerevisiae deletion strains, locus YMR078C, strain ctf18, stronger effect = lower value 1.01 | S. cerevisiae deletion strains, locus YMR125W, strain sto1, stronger effect = lower value 1.01 | S. cerevisiae deletion strains, locus YMR129W, stronger effect = lower value 1.02 | S. cerevisiae deletion strains, locus YMR205C, strain PFK2, stronger effect = lower value 1.04 | S. cerevisiae deletion strains, locus YMR223W, strain ubp8, stronger effect = lower value 1.01 | S. cerevisiae deletion strains, locus YMR231W, strain pep5, stronger effect = lower value 1.02 | S. cerevisiae deletion strains, locus YMR263W, strain SAP30, stronger effect = lower value 1.01 | S. cerevisiae deletion strains, locus YMR307W, strain GAS1, stronger effect = lower value 1.07 | S. cerevisiae deletion strains, locus YNL067W, strain RPL9B, stronger effect = lower value 1.01 | S. cerevisiae deletion strains, locus YNL071W, strain lat1, stronger effect = lower value 1.03 | S. cerevisiae deletion strains, locus YNL128W, strain TEP1, stronger effect = lower value 1.03 | S. cerevisiae deletion strains, locus YNL153C, strain GIM3, stronger effect = lower value 1.01 | S. cerevisiae deletion strains, locus YNL175C, strain NOP13, stronger effect = lower value 0.985 | S. cerevisiae deletion strains, locus YNL183C, strain NPR1, stronger effect = lower value 0.938 | S. cerevisiae deletion strains, locus YNL197C, strain WHI3, stronger effect = lower value 0.982 | S. cerevisiae deletion strains, locus YNL209W, strain ssb2, stronger effect = lower value 1.02 | S. cerevisiae deletion strains, locus YNL224C, strain SQS1, stronger effect = lower value 1.01 | S. cerevisiae deletion strains, locus YNL233W, strain BNI4, stronger effect = lower value 1.01 | S. cerevisiae deletion strains, locus YNL248C, strain rpa49, stronger effect = lower value 1.03 | S. cerevisiae deletion strains, locus YNL250W, strain rad50, stronger effect = lower value 1.01 | S. cerevisiae deletion strains, locus YNL271C, strain bni1, stronger effect = lower value 1.01 | S. cerevisiae deletion strains, locus YNL298W, strain CLA4, stronger effect = lower value 1.02 | S. cerevisiae deletion strains, locus YNL307C, strain MCK1, stronger effect = lower value 1.03 | S. cerevisiae deletion strains, locus YNL322C, strain KRE1 (second series), stronger effect = lower value 1.02 | S. cerevisiae deletion strains, locus YNL322C, strain KRE1, stronger effect = lower value 1.01 | S. cerevisiae deletion strains, locus YNR049C, strain mso1, stronger effect = lower value 1 | S. cerevisiae deletion strains, locus YNR052C, strain pop2, stronger effect = lower value 1.03 | S. cerevisiae deletion strains, locus YOL006C, strain TOP1, stronger effect = lower value 1.05 | S. cerevisiae deletion strains, locus YOL012C, strain htz1 0.832 | S. cerevisiae deletion strains, locus YOL147C, strain pex11, stronger effect = lower value 1.04 | S. cerevisiae deletion strains, locus YOR001W, strain rrp6, stronger effect = lower value 1.02 | S. cerevisiae deletion strains, locus YOR061W, strain CKA2, stronger effect = lower value 1.01 | S. cerevisiae deletion strains, locus YOR069W, strain VPS5, stronger effect = lower value 1.01 | S. cerevisiae deletion strains, locus YOR070C, strain gyp1, stronger effect = lower value 1.02 | S. cerevisiae deletion strains, locus YOR080W, strain dia2, stronger effect = lower value 1.01 | S. cerevisiae deletion strains, locus YOR083W, strain WHI5 (second series), stronger effect = lower value 0.986 | S. cerevisiae deletion strains, locus YOR083W, strain WHI5, stronger effect = lower value 0.967 | S. cerevisiae deletion strains, locus YOR106W, strain vam3, stronger effect = lower value 1.02 | S. cerevisiae deletion strains, locus YOR136W, strain idh2, stronger effect = lower value 1.01 | S. cerevisiae deletion strains, locus YOR144C, strain elg1, stronger effect = lower value 1.02 | S. cerevisiae deletion strains, locus YOR184W, strain ser1, stronger effect = lower value 1.01 | S. cerevisiae deletion strains, locus YOR231W, strain MKK1, stronger effect = lower value 0.983 | S. cerevisiae deletion strains, locus YOR265W, strain rbl2, stronger effect = lower value 1.01 | S. cerevisiae deletion strains, locus YOR270C, strain vph1, stronger effect = lower value 1.06 | S. cerevisiae deletion strains, locus YOR290C, strain snf2, stronger effect = lower value 1.02 | S. cerevisiae deletion strains, locus YOR316C, strain cot1, stronger effect = lower value 1.02 | S. cerevisiae deletion strains, locus YPL051W, strain arl3, stronger effect = lower value 1.01 | S. cerevisiae deletion strains, locus YPL055C, strain LGE1, stronger effect = lower value 1.01 | S. cerevisiae deletion strains, locus YPL078C, strain atp4, stronger effect = lower value 1.02 | S. cerevisiae deletion strains, locus YPL106C, strain sse1, stronger effect = lower value 1.03 | S. cerevisiae deletion strains, locus YPL240C, strain hsp82, stronger effect = lower value 1 | S. cerevisiae deletion strains, locus YPL241C, strain CIN2, stronger effect = lower value 1.01 and 0.991 | S. cerevisiae deletion strains, locus YPL256C, strain CLN2, stronger effect = lower value 0.978 | S. cerevisiae deletion strains, locus YPR119W, strain clb2, stronger effect = lower value 1.01 | S. cerevisiae deletion strains, locus YPR141C, strain kar3, stronger effect = lower value 1.02 | S. cerevisiae deletion strains, locus YPR163C, strain tif3, stronger effect = lower value 1.03 | S. cerevisiae deletion strains, locus YPR167C, strain met16, stronger effect = lower value 1.02 | S. cerevisiae deletion strains, strain wtn01, stronger effect = lower value 1.01 | S. cerevisiae strains, strain wild type, stronger effect = lower value 1.01
